The text below walks through data of PubChem BioAssay (NCI).

Each structure is given as a SMILES string. Compounds without any hit were thinned out: in the full panel of roughly 83,000, 20% have a hit.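 Treatment: one concentration, 48 hours, 96-well format. Scoring: percent growth, with anything below 10 considered active.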 Values without a mark were called inactive. Active and inactive are the calls of the source.

This assay concerns EKVX NSCLC. Kind of assay: NCI-60 one-dose screen, 48 h (100 = growth as untreated, 0 = no growth, -100 = all killed). Particulars: 10 µM unless noted. The protocol: Growth inhibition of the EKVX human Non-Small Cell Lung tumor cell line is measured as a screen for anti-cancer activity. Cells are grown in 96 well plates and exposed to the test compound for 48 hours. Compounds are tested at a single concentration, which is 10^-5 M for most compounds. The reported endpoint is percent growth (GI% or GIPRCNT), where numbers from 0 - 100% represent growth inhibition, and numbers from -100% - 0 represent cell death. For example, a value of 40 represents 60% growth inhibition. A value of 0 means no net growth occurred over the course of the experiment. A value of -40 indicates 40% of cells at the beginning of the experiment died by the end of the experiment. A value of -100 means all cells are dead at the end of the experiment.
NCI-60 Human Tumor Cell Lines Screen was performed using the standard one-dose NCI protocol, which is described in more detail at https://dtp.cancer.gov/discovery_development/nci-60/default.htm.
Compounds with GIPRCNT values below 10 were considered active. Activity score was based on GIPRCNT using the following formula: […]
Score is 0 for GIPRCNT values of 100 or above, 50 for GIPRCNT values of 0, and 100 for GIPRCNT values of -100.
On to `O=C1C=CC(=O)c2c1nc1n2CCCC1`, for which the growth is 104%. Next, `CN1Cc2c(cc(CN3CCCCC3)n2C)C(c2ccc(Br)cc2)C1` (stereo not given): 77.2%. For the compound `O=C1c2c[n+](Cc3ccccc3)ccc2-c2nc3ccccc3c3ccnc1c23`, the growth is -1.66% (active). The figure for `C[C@@]1(N2C(=O)OC[C@@H]2c2ccccc2)C(=O)N([C@H](CC(=O)N2CCC(N3CCCCC3)CC2)C(=O)NCc2cccc(C(F)(F)F)c2)[C@@H]1/C=C/c1ccccc1` is 71.7%; for `COc1ccc(-c2nn(-c3ccccc3)cc2/C=C2\SC(=O)NC2=O)cc1` it is 85.2%.

Consider `COc1ccc2[nH]c(=O)c(/C=C/C(=O)c3ccc(Nc4nccc(-c5ccc6ccccc6c5)n4)cc3)cc2c1`, for which the growth is 107%. Take `O=C1O[C@H]([C@H](O)CO)C(O)=C1O`: the growth was 110%.

As to `CC/C=C\C[C@H](O)C/C=C1/C(=O)C=C[C@@H]1C/C=C\CCCC(=O)OC(C)C`, the growth was 15.9%. Next, `Nc1ccc(Nc2nccc(-c3ccc4ccccc4c3)n2)cc1`: 61%; `CCCCCCNC(=O)Oc1ccc(/C(=C(\C)c2ccccc2)c2ccc(OCCN(CC)CC)cc2)cc1`: 90.5%. The figure for `COc1ccc(C2Nc3ccccc3-n3cccc32)cc1` (stereo not given) is 68.8%; for `COc1ccc(S(=O)(=O)NCCNc2nccc(-c3c(-c4cccc([N+](=O)[O-])c4)nc4sccn34)n2)cc1` it is 82.1%. The figure for `CNCc1cccc2c1OCCOCCOCCN(C)S(=O)(=O)c1ccc(cc1)-c1cnc(N)c(n1)C(=O)N2` is 43.6%; for `COC(=S)SCN(CSC(=S)OC)c1ccc(Cl)cc1` it is 70.3%.

Regarding `O=C(CN1CCN(c2cc3c(cc2F)c(=O)c(C(=O)N/N=C/c2ccccc2)cn3C2CC2)CC1)N/N=C\c1ccccc1`, the growth is 66.6%. The figure for `CCOC(=O)c1c2c(n3ccc(NC(=O)CCN(CC)CC)cc13)C(=O)c1ncccc1C2=O` is 71.3%. Next, `COC(=O)[C@@H]1CC[C@]2(C)[C@H](CC[C@@H]3O[C@@]32C)[C@@]1(C)CC(=O)c1ccoc1`: 105%. `COc1cc(NCCCCN=C(N)N)c2ncccc2c1`: the growth was 65.2%. The figure for `O=S(=O)(Nc1ccc(F)c(Cl)c1)c1ccc(-c2cnc(C3CC3)o2)cc1` is 32.2%; for `O=C(O)c1ccc2c(c1Sc1ccccc1)C(=O)c1ccccc1C2=O` it is 36.1%. Next, `O=C(NCc1cccc(C(F)(F)F)c1)[C@H](CCC(=O)N1CCN(C2CCCCC2)CC1)N1C(=O)[C@@H](N2C(=O)OC[C@@H]2c2ccccc2)[C@H]1/C(Cl)=C/c1ccccc1`: 53.8%; `O=C(Nc1ccc(CN2CCOCC2)cc1)c1[nH]ncc1Nc1ncnc2sccc12`: 13.4%; `COc1ccc(S(=O)(=O)NCCCNc2nccc(-c3c(-c4cccc(N)c4)nc4sccn34)n2)cc1`: 96.3%. Next, `CN(CC(=O)N(Cc1ccc(C2CCCCC2)cc1)c1ccc(C(=O)NO)cc1)S(=O)(=O)c1c(F)c(F)c(F)c(F)c1F`: 106%; `CS(CCCCN=C=S)=NC(=O)c1c(F)c(F)c(F)c(F)c1F` (stereo not given): 97.8%. Take `Cc1ccc2cnc(N)c(C#Cc3cncc(C(=O)Nc4ccc(CN5CCN(C)CC5)c(C(F)(F)F)c4)c3)c2c1`: the growth is -93.9% (active). Next, `COc1ccc(-n2cc(-c3ccccc3)c3c(SCC(=O)N/N=C/c4ccc([N+](=O)[O-])cc4)ncnc32)cc1`: 97%; `O=C(CO[N+](=O)[O-])Nc1ccc(C(=O)/C=C/c2ccc(Cl)cc2)cc1`: 67.9%. Next, `CSc1[nH]c2ncnc(N)c2c1C#N`: 83.2%; `COc1cnc2c(c1)C(=O)c1c-2n(CCCN2CCCC2)c(=O)c2cc([N+](=O)[O-])ccc12`: 21.7%; `O=C1OC2C(I)C3CC2C1C3c1ccccc1` (stereo not given): 129%. Next, `CCOC(=O)C(CC)n1c(=O)c2cc(OC)c(OC)cc2c2cnc3[nH]ccc3c21` (stereo not given): 76.4%; `COc1cc2c(c(OC)c1OC)-c1ccc(N=NC(N)=S)c(=O)cc1[C@@H](NC(C)=O)CC2`: 52.4%. Take `Oc1c(Cl)cc(Cl)cc1CNc1nccnn1`: the growth was 94.4%. Next, `COc1ccc2nc(NC(=O)c3cccnc3Nc3cc(OC)c(OC)c(OC)c3)sc2c1`: 36.3%; `Nc1c(C(=O)Nc2cccc3c2OCCO3)sc2nc3c(cc12)CN(Cc1ccccc1)CC3`: 83.3%. Regarding `CC1=CC(=O)CC(C)(C)[C@@]1(O)/C=C/[C@@H](C)O`, the growth was 91.6%.

`COc1ccc(-c2csc(NC(=O)CN3CCN(c4cc5c(cc4F)c(=O)c(C(=O)O)cn5C4CC4)CC3)n2)cc1`: the growth is 26.2%.

In the case of `CS(=O)CCCCCN=C=S` (stereo not given), the growth was 12.8%.

In the case of `Cc1cc(=O)oc2cc(Oc3nc(-c4cccs4)cn4c(-c5cccs5)cnc34)ccc12`, the growth was 64%.
